Structures are written as SMILES. The panel holds about 83,000 compounds, 20% with a hit somewhere; the sample as a whole holds those more often.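 Results are percent growth after 48 hours of single-concentration exposure. 100 means growth as in untreated cells, lower positive values show inhibition; negative values down to -100 show cell death.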 Values without a mark were called inactive. Calls of active or inactive are those of the source. The calls were made as follows: active = growth percent below 10; inactive = the rest.

This experiment concerns HL-60(TB) leukemia. Briefly: NCI-60 one-dose screen, 48 h (100 = growth as untreated, 0 = no growth, -100 = all killed). Conditions: 10 µM unless noted.
Regarding `CC(C)(C)[Si](C)(C)OC1[C@@H](O[Si](C)(C)C(C)(C)C)[C@@H](CNC(=O)NC(=O)NC(=O)CI)O[C@H]1n1cnc2c(NC(=O)Nc3ccccc3)ncnc21` (stereo not given in full), the growth was -67.1% (active).

`CCOC(=O)C(C#N)C1CCCCC1` (stereo not given): the growth is 67.5%. For the compound `O=C1CC(c2ccsc2)c2snc(-c3ccc(Cl)cc3)c2N1` (stereo not given), the growth is 12.9%.

With `NC(=O)CC1(c2ccccc2)CCCCC1`, the growth was 98.4%. Consider `CC[C@]1(O)C[C@H]2CN(CCc3c([nH]c4ccccc34)C(C(=O)OC)(c3cc4c(cc3OC)N(C)[C@H]3[C@@](O)(C(=O)OC)[C@H](OC(C)=O)[C@]5(CC)[C@@H]6C[C@@H]6CN6CC[C@]43[C@@H]65)C2)C1` (stereo not given in full), for which the growth is -30.9% (active).

The record behind these values is PubChem BioAssay (NCI).
